# In PubChem BioAssay (NCATS):
# Several values for one entry are separate records, joined by “and”; a condition that tells them apart may be missing. Equal entries are not always repeated. Inconclusive results are not listed. Where a call stands in place of a potency, no number is given. Activity calls are given as the source filed them. The call rests on the fitted dose curve.
# Legend:
# [1] = Cytotoxicity counterscreen for inhibitors of SARS-CoV-2 cell entry (AID 1645845); further: nearly all actives have a fitted effect of over 50% in size
# In short: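 After a 15 min room-temperature ATPLite 1step step, luminescence reflected ATP remaining in HEK293-ACE2 cells exposed to compound for 1 h plus 48 h at 37 C, with percent activity set by cell and no-cell controls.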
# [2] = Primary qHTS to identify inhibitors of SARS-CoV-2 cell entry (AID 1645846); conditions: activity change, negative = inhibition: at 57.1 µM (top of the series) unless noted; further: nearly all actives have a fitted effect of over 45% in size
# In short: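 HEK293-ACE2 (Expi293F, stable hACE2), 1500 cells/well, o/n 37C; cpd 23 nL pin, 1 h; MLV-PP w/ SARS-CoV-2-S (Wuhan-Hu-1, Δ19 C-term); 48 h 37C; Bright-Glo luminescence; normalized vs S-PP and bald PP.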
# Potency means the concentration at half of the fitted maximal effect.
Compound,Potency [1],"activity change, negative = inhibition [2]",Potency [2]
Cn1cnc2c(F)c(Nc3ccc(Br)cc3Cl)c(C(=O)NOCCO)cc21,inactive,-32.9%,–
Nc1nnc(-c2cccc(Cl)c2Cl)c(N)n1,inactive,–,inactive
CNS(=O)(=O)Cc1ccc2[nH]cc(CCN(C)C)c2c1,inactive,–,inactive
Nc1nc2c(ncn2COC(CO)CO)c(=O)[nH]1,inactive,-11.4% and -3.55%,–
CC(C)(C)NC(=O)[C@H]1CC[C@H]2[C@@H]3CC[C@H]4NC(=O)C=C[C@]4(C)[C@H]3CC[C@]12C,inactive,–,inactive
O=C1NC(c2ccccc2)(c2ccccc2)C(=O)N1COP(=O)(O)O,inactive,-4.89%,–
CN(C)c1ccc(O)c2c1C[C@H]1C[C@H]3[C@H](N(C)C)C(=O)C(C(N)=O)=C(O)[C@@]3(O)C(=O)C1=C2O,inactive,-8.61%,–
COc1ccc(Cl)cc1C(=O)NCCc1ccc(S(=O)(=O)NC(=O)NC2CCCCC2)cc1,inactive,4.27%,–
CC(C)Nc1cccnc1N1CCN(C(=O)c2cc3cc(NS(C)(=O)=O)ccc3[nH]2)CC1,inactive,–,inactive
Nc1nc(=S)c2[nH]cnc2[nH]1,7.94 µM (active),–,14.1 µM (active)
CCOC(=O)Nc1ccc2c(c1)N(C(=O)CCN1CCOCC1)c1ccccc1S2,inactive,-15.7%,–
CN(C)/N=N/c1nc[nH]c1C(N)=O,inactive,–,inactive
Fc1ccc([C@@H]2CCNC[C@H]2COc2ccc3c(c2)OCO3)cc1,inactive,-4.22%,–
CCOC(=O)[C@H](CCc1ccccc1)N[C@@H](C)C(=O)N1Cc2cc(OC)c(OC)cc2C[C@H]1C(=O)O,inactive,-29.2%,–
